The campaign covered roughly 69,000 compounds. About 8,600 (12%) showed an effect of 50% or more. The list comes from a sample in which strong results are over-represented; it also holds similar structures and randomly drawn compounds.
tested on: Plasmodium berghei; assay: Screen against P. berghei liver stage (PbLuc), transformed with Luciferase, at 10uM; assay type: functional, HepG2; conditions: tested at 10 uM

| SMILES | INHIBITION |
| --- | --- |
| O=C(c1ccco1)N1CCO[C@@H]2CN(c3ncc(F)cn3)CC[C@@H]2C1 | 42.6% |
| Cc1cnn(CC(C)NCc2cc(=O)n3cc(C)ccc3n2)c1 (stereo unspecified) | -16.1% |
| Cc1ccc(CN(C)C(=O)c2cc(Cn3ccnc3C(C)C)[nH]n2)o1 | 42.3% |
| COCCC(=O)N1C[C@H]2CN(Cc3cccc(C)n3)C(=O)[C@H]2C1 | 26.6% |
| O=C(C1CCCC1)N1CC2(CCN(C3COC3)C2)Cc2ccccc21 (stereo unspecified) | 10.1% |
| CNc1nc(CNC(=O)Nc2cccc(-n3ccc(C)n3)c2)cs1 | 7.42% |
| COc1ccc(C2=NOC(C#N)C2)cc1 (stereo unspecified) | 15.9% |
| Cc1cc(N2Cc3cnn(CCO)c3C2)nc(-c2ccccc2)n1 | -81.1% |
| N#Cc1cccc(OCCN2CCCC2C(=O)NCC(F)(F)F)c1 (stereo unspecified) | 2.93% |
| N#Cc1ccccc1C(=O)N1C[C@@H]2CC[C@H]1CN(c1ncccn1)C2 | 12.9% |
| CN(C1CCc2ccccc2C1)S(C)(=O)=O (stereo unspecified) | 53.5% |
| CCCS(=O)(=O)N1Cc2ccnn2CC(c2nc(C)no2)C1 (stereo unspecified) | 28.2% |
| Cc1nn(CC(=O)N2CCN(Cc3cnn(C)c3C)CC2)cc1Br | -5.92% |
| CC(=O)OC1CN(c2nc3c(Cl)cccc3s2)C1 | -56.7% |
| O=C(c1ccco1)N1CCCC2(CCN(CCN3CCCC3)C2=O)C1 (stereo unspecified) | 58.5% |
| O=C1CC(c2ccncc2)C2(CCN(C(=O)c3cccc(F)c3)CC2)N1 (stereo unspecified) | 11.3% |
| COC(=O)C(CO)NC(=O)c1cn(Cc2ccccc2F)nn1 (stereo unspecified) | -4.4% |
| CC(C)Oc1ccc(CNC(=O)CN(C)S(C)(=O)=O)cc1F | 13.375% |
| Cc1ccc(NC(=O)C2CSCN2C(=O)c2cccnc2)c(C)c1 (stereo unspecified) | 0.8% |
| Cc1csc(N2CCCN(C(=O)c3ccsc3)CC2)n1 | -36.4% |
| CCNc1cc2c(nn1)CCN(C(=O)c1ccc(CNC(C)=O)o1)C2 | -21.7% |
| CCCC(NC(=O)c1cncc(C)c1)c1nnn[nH]1 (stereo unspecified) | 23.5% |

| SMILES | INHIBITION |
| --- | --- |
| O=C(NCc1cc(N2CCOCC2)ncn1)c1cccc(CO)n1 | 71.1% |
| Cc1cccc(C(=O)Oc2cc(=O)n3cccc(C)c3n2)c1 | -51.1% |
| O=C(NCc1nccn1CCc1ccccc1)NCC1CCC1 | 44.5% |
| CC(C)(C)C(Cn1cccn1)NC(=O)c1ccco1 (stereo unspecified) | 35.2% |
| Cc1c(NC(C)C(C)C)cccc1C(=O)NCc1cnn(C)c1 (stereo unspecified) | 29.3% |
| CCn1nc(C)c2nnn(CC(=O)Nc3ccc(C)cc3)c(=O)c21 | 29.2% |
| COc1ccc(C(N)=O)cc1NCc1nc(-c2cccs2)oc1C | 68% |
| CCn1c(C)nnc1SCCNc1cc(OC)ncn1 | 22.1% |
| CCCNC(=O)c1cccc(CNCc2csc(CC)n2)c1 | 12.3% |
| Cc1ccc(OCCSC2=NCCN2)cc1 | 32.5% |
| c1ncc(-c2ccc(C3CNCCO3)nc2)cn1 (stereo unspecified) | 24.8% |
| O=C(NCCC1=CCCCC1)NCc1nnc2n1CCC2 | 40.3% |
| COc1ccc(-c2cc(C3CCNCC3)ccn2)cc1 | 23.9% |
| OCCOc1ccccc1CN1CCCC(O)(CO)C1 (stereo unspecified) | 66.5% |
| CCOc1nc2cnccc2n(CC(=O)NCc2ccco2)c1=O | 46.7% |
| CN(CCCOc1ccccc1Cl)C(=O)CN1C[C@H]2CC[C@@H](CC1=O)N2 | 17% |
| Oc1nnc(-c2ccccc2)c2sc(N3CCCCC3)nc12 | 57% |
| CC(=O)Nn1c(C)cc(CN2CCCN(Cc3ccncc3)CC2)c1C | 20.4% |
| CC(C)NC(=O)N1CCc2onc(C(=O)Nc3cccnc3)c2C1 | -11% |
| CCn1nc(C)c(CN2CCCC(c3ccc(C(=O)O)cc3)C2)c1C (stereo unspecified) | 62.4% |
| CC1=NOC2(CCN(Cc3c[nH]c4ccccc34)CC2)C1 | 43.3% |
| CNc1cc(C(=O)NCCC2=CSC3=NCCCN23)ccn1 | 50.3% |

| SMILES | INHIBITION |
| --- | --- |
| Cc1ccc(N(Cc2ccco2)C(=O)Cc2cc(=O)n(C)[nH]2)cc1 | 39.5% |
| Clc1cc(NCc2ncc[nH]2)nc2[nH]ccc12 | -19.8% |
| CCCC(NC(=O)c1ccc(C)cc1C)c1nnn[nH]1 (stereo unspecified) | 43.1% |
| CSCc1ccc(N2CCC(C(O)CC(C)C)CC2)nc1 (stereo unspecified) | 67.4% |
| CC(C)N1CCOCC2(CCCN(C(=O)CCc3cccnc3)C2)C1 (stereo unspecified) | 35.4% |
| Cc1cc(CN2CCC(CNS(=O)(=O)c3ccccc3F)CC2)c(C)o1 | 14.4% |
| Cc1cc(C)n(CCCN(C)c2cc(C3CC3)ncn2)n1 | 8.7% |
| C/N=C1/c2cc3cc(OC)ccc3n2CCN1C | 15.06% |
| COCCN(C(=O)c1ccn(-c2ccc(OC)cc2)n1)C(C)C(N)=O (stereo unspecified) | 0.0996% |
| Cc1ccc(N2CC[C@H]3OCC[C@@]3(C(=O)N3CCCC3)C2)nn1 | 40.1% |
| CCC(CC)(CNC(=O)NC1CCCC1(C)C)S(C)(=O)=O (stereo unspecified) | 2.49% |
| Cc1cc(CNC(=O)NC(C)c2ccncc2)no1 (stereo unspecified) | 11.8% |
| Cc1noc(C(C)N2CCN(CCc3ccncc3)CC2)n1 (stereo unspecified) | -11.9% |
| COc1ccc(F)cc1C(=O)N1C[C@@H]2CC[C@H]1CN(c1ncccn1)C2 | 10.7% |
| COCCNc1cc(C(=O)N2CCOCC2)nc(C)n1 | 8.24% |
| Cc1noc(C)c1CCC(=O)N1CCn2cccc2C1C (stereo unspecified) | -19.7% |
| Cc1cccc(C(=O)Nc2c(C(N)=O)n[nH]c2C)c1C | -41.9% |
| O=C1C[C@H]2[C@@H](CCN2C(=O)Cc2cccs2)N1CC1CC1 | -38.1% |
| CN(CC1CCOC1)c1ccc(Br)cn1 (stereo unspecified) | 44.2% |
| Fc1ccc(CN2Cc3nccn3CC(CN3CCOCC3)C2)cc1 (stereo unspecified) | 32.2% |
| N#Cc1ccc(CN2CCCN(CCCn3cncn3)CC2)cc1 | 56.5% |
| O=C(Nc1cc2c(cc1Br)OCCO2)NC1CCS(=O)(=O)C1 (stereo unspecified) | 11.8% |

From ChEMBL document CHEMBL4513216, “Probing the Open Global Health Chemical Diversity Library for Multistage-Active Starting Points for Next-Generation Antimalarials” (ACS Infect Dis, 2020)
